TRHR ag: qHTS for Small Molecule Agonists and Allosteric Enhancers of Human TRH Receptor: Primary Screen for Agonists; Thyrotropin-releasing hormone receptor (Homo sapiens), P34981; TRHR cells, calcium flux fluo-8, FDSS agonist mode; activation, % at 2 µM; actives 0.18% (n = 360,000)
Target sequence (P34981 whole entry, looked up): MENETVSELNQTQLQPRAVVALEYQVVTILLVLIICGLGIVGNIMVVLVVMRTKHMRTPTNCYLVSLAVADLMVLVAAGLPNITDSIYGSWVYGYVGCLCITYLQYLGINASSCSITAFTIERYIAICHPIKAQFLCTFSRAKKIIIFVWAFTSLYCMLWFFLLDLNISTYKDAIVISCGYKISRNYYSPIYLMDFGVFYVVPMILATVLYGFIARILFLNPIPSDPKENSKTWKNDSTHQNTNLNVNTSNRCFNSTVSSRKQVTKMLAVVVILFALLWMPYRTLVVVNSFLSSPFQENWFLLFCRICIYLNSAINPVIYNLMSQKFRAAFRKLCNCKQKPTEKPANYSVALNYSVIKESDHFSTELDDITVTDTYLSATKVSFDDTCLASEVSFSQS
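TRHR-expressing cells, plated overnight in medium with 10% serum, were loaded with fluo-8 calcium dye at room temperature. After a 10 s baseline, library compound was pin-added and calcium release was recorded kinetically (ex 480/em 530) as agonist response.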
TRHR enhancer: qHTS for Small Molecule Agonists and Allosteric Enhancers of Human TRH Receptor: Primary Screen for Enhancers. AID 493056, 2011. enhancement, % at 2 µM. actives 0.66% (n = 360,000). Thyrotropin-releasing hormone receptor (Homo sapiens), P34981. TRHR cells, fluo-8 calcium fluorescence, EC20 TRH enhancement; in the data active = enhancement above about 30%
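Enhancer read-out: after compound pinning and an initial kinetic agonist-mode read, an EC20 of TRH (10 nM final) was injected and fluo-8 calcium signal (Ex 480/Em 530) followed at 1 s/cycle for 100 cycles in TRHR-expressing cells.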
D1 PAM: Potentiators of Human D1 Dopamine Receptor: qHTS; actives 0.036% (n = 360,000); potentiation, % at 10 µM; HEK293 TREx D1 cells, calcium flux, dopamine EC20 potentiation; D(1A) dopamine receptor (Homo sapiens), P21728; in the data active = potentiation above about 30%
D1 agonist: Allosteric Agonists of the Human D1 Dopamine Receptor: qHTS; D(1A) dopamine receptor (Homo sapiens), P21728; HEK293 T-REx D1 cells, calcium flux, agonist mode; activation, % at 2 µM; actives 1% (n = 360,000); AID 504660, 2011
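Agonism was scored from calcium flux recorded over 180 s (1 read/s) after pintool compound addition, following a 10-cycle baseline. Cells were inducible force-coupled HEK293 TREx D1, plated overnight at 30 C and loaded with no-wash calcium dye.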
D1 antagonist: Antagonist of Human D 1 Dopamine Receptor: qHTS | activity change, negative = inhibition, % at 10 µM | actives 3.2% (n = 360,000) | HEK293 TREx D1 cells, calcium flux, dopamine EC80; active compounds read low | AID 504652, 2011 | D(1A) dopamine receptor (Homo sapiens), P21728; in the data active = activity change below about -30%
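Kinetic fluorescence of a calcium dye serves as the read-out. D1-expressing Hek293 Trex cells, induced overnight at 30 C, are exposed to compound for 180 s before an EC80 dopamine addition, then read 180 s further.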
Large screens that a line does not name were inactive; ! = a repeat was not active. This is a sample that favours compounds with a hit; in the whole collection about 4.7% have one here. Rule as the data show it, unless noted: active = activation above about 30%; inactive = the rest.

CCc1ccc(NC(=O)c2sc(-n3nc(C)c(CCC(C)C)c3C)nc2C)cc1	none
CS(=O)(=O)c1oc(-c2ccc(F)cc2)nc1S(=O)(=O)c1ccc(Cl)cc1	TRHR enhancer 48.7
CCN1c2ccccc2-c2nc(SCC(=O)Nc3ccc(C)c(Cl)c3)ncc2S1(=O)=O	none
Cc1cc(C)cc(-n2c(C)cc(C(=O)CSc3nnnn3C)c2C)c1	D1 agonist 41
Cc1cccc(N2CCN(S(=O)(=O)c3ccc4c(c3)CC(=O)N4C)CC2)c1C	D1 antagonist -30.1!
COc1ccccc1CNC(=O)c1ccc(CN2CC(=O)N3CCCCC3C2=O)cc1 (configuration not stated)	none
Cc1cccc(Cn2c(SCc3ccc(C(=O)NCCc4ccccc4)cc3)nc3ccncc32)c1	none
CC1(C)Cc2nc3sc4c(N(CCO)CCO)nnnc4c3cc2CO1	TRHR enhancer 30
Cc1cccc(N2CCN(CCNC(=O)C3COc4ccccc4C3)CC2)c1C (configuration not stated)	D1 antagonist -51
CCc1ccc(NC(=O)N2CCOc3ccc(Cl)cc32)cc1	none
Cc1ccc(N(CCC(=O)N2CCOCC2)S(=O)(=O)c2ccccc2)cc1	D1 antagonist -55 (no result: D1 PAM)
CCN(CC)S(=O)(=O)c1ccc2c(c1)N(CC(=O)N1CCN(c3ccc(Cl)cc3)CC1)C(=O)CO2	none
Cc1ccc(Nc2cc(C)c(C#N)c3nc4ccccc4n23)c(C)c1	D1 antagonist -37.9
O=C(NCc1ccccc1)c1cccn1-c1nnc(N2CCCCC2)s1	none
CCOC(=O)c1c(-c2ccccc2)csc1NC(=O)/C(C#N)=C/c1ccc(OC)c(OC)c1	none
CCCC(=O)N(CCN1CCOCC1)c1nc2c(OCC)cccc2s1	none
CCS(=O)(=O)c1ncc(Cl)c(C(=O)Nc2ccc(S(=O)(=O)N3CCC(C)CC3)cc2)n1	D1 antagonist -65.5
O=C1/C(=C/c2cccc(O)c2)SC(=S)N1CC1CCCO1 (configuration not stated)	none
COc1ccc(-c2noc(-c3ccc(N4CCCC4)c([N+](=O)[O-])c3)n2)cc1OC	D1 antagonist -38
COc1ccc(CNC(=O)c2cccc(N3CCCS3(=O)=O)c2)cc1OC	none
COc1ccc(NC(=O)CN2C(=O)C3(SCC(=O)N3c3ccccc3)c3ccccc32)cc1Cl (configuration not stated)	none
COc1cccc(NC(=O)CSc2nnc3c(n2)[nH]c2ccc(C)cc23)c1	D1 antagonist -84
Cc1cc2c(s1)c1cnn(Cc3c(F)c(F)c(C(F)(F)F)c(F)c3F)c(=O)c1n2C	none
Cc1ccc(C2C3=C(NCCN=C3c3ccccc3)C(=O)N2c2ccccc2)cc1 (configuration not stated)	none
COc1ccc(CCNc2oc(COc3ccc(Br)cc3)nc2C#N)cc1OC	D1 antagonist -32 (no result: D1 PAM)
COc1cc(/C=c2\s/c(=C(/C#N)C(=O)N3CCCC3)n(-c3ccccc3)c2=O)ccc1O	TRHR ag 71.5, D1 agonist 138.0
COc1cc(CNCc2ccccn2)ccc1OCc1ccc(Cl)cc1	none
CCN1CCN(c2nc3c(C)cccn3c(=O)c2/C=C(\C#N)C(=O)NCCOC)CC1	TRHR ag 30.0
Cc1cc(NC(=O)C(Cl)c2ccccc2)no1 (configuration not stated)	none
Cc1ccc(OCCn2nc3ccccc3n2)c(C)c1	TRHR enhancer 39
CCCCN(CC)CCCNC(=O)c1ccc2c(c1)NC(=O)CN2C	none
Cn1cc(CN(C(=O)Nc2ccc(Cl)c(Cl)c2)C2CCCCC2)c2ccccc21	D1 antagonist -47
COc1ccccc1N1CCN(Cc2cc3c(cc2O)OCO3)CC1	D1 antagonist -37
COCCNc1ccnc2c(Cl)cccc12	none
Cc1c(C(=O)NC(C)c2ccccc2)sc2nc3n(c(=O)c12)CCCC3 (configuration not stated)	none
Cc1ccc(Oc2ccc(OCC(=O)NC3CCS(=O)(=O)C3)cc2)cc1 (configuration not stated)	D1 agonist 36, D1 antagonist -48 (no result: D1 PAM)
Cc1ccc(C(=O)N2CCC(n3nccc3NC(=O)c3ccccc3C)CC2)cn1	none
CCOc1ccc(NC(=O)c2cccc(N3CCCS3(=O)=O)c2)cc1	none

Source: PubChem (National Center for Advancing Translational Sciences (NCATS))
